Data as given in PubChem BioAssay (NCATS).
Records with an inconclusive call do not appear. Calls of active or inactive are those of the source. Unless noted, the call rests on the fitted dose curve; in most records, active means well fitted curve in the direction sought with a large enough effect; inconclusive means small, poorly fitted or top-dose-only effect, or another doubt; inactive means no such curve, though single readings can be large; an effect the other way counts as inactive or inconclusive.

Legend:
[1] = target: Lysosomal acid glucosylceramidase (Homo sapiens) (UniProt P04062); experiment: Glucocerebrosidase-p2 (AID 348; in the data active means potency below about 10 µM; further: potency means the concentration at half of the fitted maximal effect); settings: purified GBA, blue fluorogenic substrate, 40 min
Sequence of Lysosomal acid glucosylceramidase (Homo sapiens) (P04062 whole entry, looked up): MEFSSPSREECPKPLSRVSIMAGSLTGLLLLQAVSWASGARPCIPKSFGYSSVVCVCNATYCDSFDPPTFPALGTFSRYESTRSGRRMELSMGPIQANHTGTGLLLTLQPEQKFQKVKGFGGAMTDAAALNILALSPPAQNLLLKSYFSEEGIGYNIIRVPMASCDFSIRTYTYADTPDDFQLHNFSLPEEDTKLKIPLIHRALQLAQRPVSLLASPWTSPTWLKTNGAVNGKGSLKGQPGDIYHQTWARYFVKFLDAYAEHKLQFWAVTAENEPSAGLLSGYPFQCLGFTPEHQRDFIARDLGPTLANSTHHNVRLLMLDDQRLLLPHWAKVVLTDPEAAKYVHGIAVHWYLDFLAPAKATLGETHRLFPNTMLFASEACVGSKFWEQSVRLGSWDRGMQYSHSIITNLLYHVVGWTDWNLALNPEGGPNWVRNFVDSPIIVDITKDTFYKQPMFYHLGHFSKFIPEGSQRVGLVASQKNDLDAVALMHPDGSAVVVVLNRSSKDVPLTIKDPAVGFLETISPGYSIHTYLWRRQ
Summary of the method: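 Normal human glucocerebrosidase (0.2 nM) with blue fluorogenic substrate (80 uM final) in citrate/phosphate pH 5.9 with 10mM sodium taurocholate, 0.01% tween-20; 40 min RT, NaOH/glycine stop; fluorescence Ex 365/Em 440; AC50 from a titration from 0.6 nM upwards.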

[2] = AP1 Signaling Pathway (AID 357; active means well fitted curve in either direction with a large enough effect, not every such curve was filed as active;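 further: ME-180 reporter cells stimulated with EGF at its EC50 level; on the % scale 0 is the no-effect control and ±100 the full control effect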); settings: ME-180 AP-1-bla reporter, EGF-induced, beta-lactamase ratio, 5 h; at 7.69 µM (top of the series) unless noted
Summary of the method: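 A ratiometric CCF4 readout (405 nm excitation; 460 and 530 nm emission) quantified AP-1-driven beta-lactamase in ME-180 cells after 5 h with compound and EC50 EGF; AC50 values were derived for activators and inhibitors.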

[3] = target: Cytochrome P450 1A2 (Homo sapiens) (UniProt P05177); experiment: p450-cyp1a2 (AID 410; calls by dose curve; further: potency means the concentration at half of the fitted maximal effect;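 on activity change, negative = inhibition: -100% = full effect of reference inhibitor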); settings: recombinant CYP1A2, luciferin-ME demethylation, luminescence; series mostly up to 57 µM
Sequence of Cytochrome P450 1A2 (Homo sapiens) (P05177 whole entry, looked up): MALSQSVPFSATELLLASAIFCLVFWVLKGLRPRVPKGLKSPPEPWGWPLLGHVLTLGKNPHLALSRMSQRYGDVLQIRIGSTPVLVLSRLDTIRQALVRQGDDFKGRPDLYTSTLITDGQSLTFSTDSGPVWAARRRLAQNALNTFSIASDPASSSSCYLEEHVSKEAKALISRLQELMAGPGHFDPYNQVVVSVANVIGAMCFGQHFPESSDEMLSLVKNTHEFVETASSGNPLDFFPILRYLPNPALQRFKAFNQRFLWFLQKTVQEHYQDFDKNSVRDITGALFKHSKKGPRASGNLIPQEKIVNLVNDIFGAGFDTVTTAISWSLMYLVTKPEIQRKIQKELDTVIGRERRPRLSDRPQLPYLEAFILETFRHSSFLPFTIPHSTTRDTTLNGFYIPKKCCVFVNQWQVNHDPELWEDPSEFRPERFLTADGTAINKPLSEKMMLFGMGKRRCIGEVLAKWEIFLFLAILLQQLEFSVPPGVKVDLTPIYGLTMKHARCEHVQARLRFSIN
Summary of the method: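 O-Demethylation of luciferin 6' methyl ether by human CYP1A2 is monitored as luciferase luminescence. Substrate sits at Km (100uM); enzyme is 20nM. Values are scaled to 57 uM furafylline as maximal inhibition.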

[4] = NFAT Signaling Pathway (AID 444; active means well fitted curve in either direction with a large enough effect, not every such curve was filed as active;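 further: carbachol stimulus at about its EC50 of 1 µM final; on the % scale 0 is the no-effect control and ±100 the full control effect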); settings: Jurkat NFAT-bla M1, carbachol, beta-lactamase ratio, 5 h; at 7.69 µM (top of the series) unless noted
Summary of the method: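 Read-out: CCF4 FRET ratio (460 nm/530 nm) after 1 h RT dye loading, used for %activity and AC50 from titration series. Cells: Jurkat NFAT-β-lactamase/M1 line, treated with compound plus 1 uM carbachol for 5 h, 37 °C.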

[5] = Stat Signaling Pathway (AID 446; active means well fitted curve in either direction with a large enough effect, not every such curve was filed as active;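 further: ME-180 cervical cancer cells given 40 pM IL-6 alongside compound; SIE-controlled beta-lactamase reporter measured as 460/530 nm FRET emission ratio; on the % scale 0 is the no-effect control and ±100 the full control effect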); settings: ME-180 (cervical carcinoma) SIE beta-lactamase reporter, IL-6 stimulated, 5 h; at 7.69 µM (top of the series) unless noted
Summary of the method: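 Normalization used AC90 stimulation (300 pM IL-6) and AC90 inhibition (125 nM pan-JAK inhibitor at 40 pM IL-6). The underlying signal is SIE-driven beta-lactamase in ME-180 cells after 5 h IL-6 exposure with compound.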

[6] = target: Glucocorticoid receptor (Homo sapiens) (UniProt P04150); experiment: GR-GFP Redistribution (AID 450;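 active means compounds whose dose series gives a full or clear partial fitted curve of increased nuclear translocation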; further: potency means the concentration at half of the fitted maximal effect); settings: U2OS GR-GFP nuclear translocation, laser cytometry, 2 h
Sequence of Glucocorticoid receptor (Homo sapiens) (P04150 whole entry, looked up, the tested form may be a part): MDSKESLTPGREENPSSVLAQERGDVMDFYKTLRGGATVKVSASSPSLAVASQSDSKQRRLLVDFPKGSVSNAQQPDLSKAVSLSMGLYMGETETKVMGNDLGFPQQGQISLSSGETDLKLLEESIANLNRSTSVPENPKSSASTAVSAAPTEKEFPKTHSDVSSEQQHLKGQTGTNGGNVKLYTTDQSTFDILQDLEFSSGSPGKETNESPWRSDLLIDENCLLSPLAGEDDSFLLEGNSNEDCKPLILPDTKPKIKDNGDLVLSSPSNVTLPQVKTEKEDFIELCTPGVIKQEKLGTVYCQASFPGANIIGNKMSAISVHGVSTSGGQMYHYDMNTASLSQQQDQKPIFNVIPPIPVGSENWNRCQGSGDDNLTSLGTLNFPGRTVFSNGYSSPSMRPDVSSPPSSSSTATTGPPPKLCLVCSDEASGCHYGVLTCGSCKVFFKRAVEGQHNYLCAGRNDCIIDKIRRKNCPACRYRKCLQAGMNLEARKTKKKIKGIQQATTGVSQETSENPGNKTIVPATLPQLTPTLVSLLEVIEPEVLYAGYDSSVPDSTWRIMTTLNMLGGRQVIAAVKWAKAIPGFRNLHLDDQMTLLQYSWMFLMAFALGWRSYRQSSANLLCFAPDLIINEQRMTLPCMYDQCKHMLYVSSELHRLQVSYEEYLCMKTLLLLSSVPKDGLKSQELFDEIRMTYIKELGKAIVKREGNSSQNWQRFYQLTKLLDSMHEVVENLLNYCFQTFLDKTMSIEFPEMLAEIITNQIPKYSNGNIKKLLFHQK

[7] = target: Glucocorticoid receptor (Homo sapiens) (UniProt P04150); experiment: GR-EFC Redistribution (AID 451; calls by dose curve; further: potency means the concentration at half of the fitted maximal effect); settings: CHO-K1 GR-EFC translocation, beta-gal luminescence, 2 h
Summary of the method: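 Translocation of GR-ED fusion to nuclear EA restores b-gal, read by luminescence after 1 h room-temperature detection. Engineered CHO-K1 biosensor cells, 1,000/well, exposed 2 h at 37 C to titrations up to 46 uM final.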

[8] = target: Mitogen-activated protein kinase 10 (Mus musculus) (UniProt Q61831); experiment: JNK3 AlphaScreen Assay (AID 530; active means well fitted curve in either direction with a large enough effect, not every such curve was filed as active;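 further: kinase came from lysate of stimulated human HepG2 cells; signal reports phosphorylation of biotinylated GST-cJun 1-79 at Ser73 with 10 µM ATP; on the % scale 0 is the no-effect control and ±100 the full control effect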); settings: JNK3 lysate, c-Jun phosphorylation; series mostly up to 57.1 µM
Summary of the method: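 qHTS titrations with 15 min compound pre-incubation before adding ATP (10 uM final). Read-out: AlphaScreen of Ser73-phosphorylated biotin-GST-cJun using HepG2 lysate JNK3 activated by IL-1β and TNFα.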

[9] = target: Cytochrome P450 3A4 (Homo sapiens) (UniProt P08684); experiment: qHTS Assay for Activators of Cytochrome P450 3A4 (AID 885); settings: recombinant CYP3A4, Luciferin-PPXE luminescence, 60 min; series mostly up to 57.1 µM; further: nearly all actives have a fitted effect of over 65% in size
Sequence of Cytochrome P450 3A4 (Homo sapiens) (P08684 whole entry, looked up): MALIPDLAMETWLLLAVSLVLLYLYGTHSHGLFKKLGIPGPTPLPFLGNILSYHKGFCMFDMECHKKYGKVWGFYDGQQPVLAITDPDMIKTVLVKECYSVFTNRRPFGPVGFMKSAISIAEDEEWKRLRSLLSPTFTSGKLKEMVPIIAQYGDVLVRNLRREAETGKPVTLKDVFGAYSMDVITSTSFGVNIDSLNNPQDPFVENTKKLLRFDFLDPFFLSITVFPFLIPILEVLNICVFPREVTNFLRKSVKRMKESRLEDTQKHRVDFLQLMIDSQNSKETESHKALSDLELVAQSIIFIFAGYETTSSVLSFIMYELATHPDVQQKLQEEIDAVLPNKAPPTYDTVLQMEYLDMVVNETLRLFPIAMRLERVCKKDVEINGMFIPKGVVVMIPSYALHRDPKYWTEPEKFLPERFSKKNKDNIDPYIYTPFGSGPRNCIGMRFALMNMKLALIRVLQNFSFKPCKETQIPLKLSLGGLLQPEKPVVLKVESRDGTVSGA
Summary of the method: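 Human CYP3A4 dealkylates Luciferin-PPXE to luciferin, which luciferase detection converts to light. Substrate was at its KM (25uM), buffer 200mM KPO4, reaction 60 min at RT.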

[10] = qHTS Assay for Lipid Storage Modulators (AID 1519; calls by dose curve); settings: Drosophila S3 cells, BODIPY lipid droplet/cell ratio, laser cytometry, cells loaded with oleic acid; for activity change, negative = inhibition: at 57.5 µM (top of the series)
Summary of the method: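 Cells seeded at 5,000 per well were treated with compounds over a concentration series and loaded with oleic acid (400 uM, as added). Lipid droplet fluorescence (488 nm excitation, 500-530 nm channel) was read by laser-scanning cytometry and normalized to 20 uM Triacsin C.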

[11] = target: Dual specificity protein kinase CLK4 (Homo sapiens) (UniProt Q9HAZ1); experiment: qHTS Assay for Inhibitors of CDC-like Kinase 4 (Kinase-Glo Assay) (AID 1770); settings: recombinant Clk4, Kinase-Glo ATP depletion luminescence; series mostly up to 66.7 µM; further: nearly all actives have a fitted effect of over 65% in size; further: potency means the concentration at half of the fitted maximal effect
Sequence of Dual specificity protein kinase CLK4 (Homo sapiens) (Q9HAZ1 whole entry, looked up): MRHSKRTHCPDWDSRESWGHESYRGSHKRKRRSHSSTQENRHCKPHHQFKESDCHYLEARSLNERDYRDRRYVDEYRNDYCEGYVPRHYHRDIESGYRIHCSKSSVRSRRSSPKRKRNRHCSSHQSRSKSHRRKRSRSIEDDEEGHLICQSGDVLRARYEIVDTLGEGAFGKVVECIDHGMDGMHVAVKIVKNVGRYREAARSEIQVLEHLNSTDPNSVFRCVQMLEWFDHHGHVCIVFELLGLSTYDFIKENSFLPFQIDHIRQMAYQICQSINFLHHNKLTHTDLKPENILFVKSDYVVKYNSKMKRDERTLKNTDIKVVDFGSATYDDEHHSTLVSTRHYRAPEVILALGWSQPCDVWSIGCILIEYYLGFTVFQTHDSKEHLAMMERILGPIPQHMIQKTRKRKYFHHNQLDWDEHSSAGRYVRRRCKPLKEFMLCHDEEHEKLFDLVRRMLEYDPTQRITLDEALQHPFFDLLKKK
Summary of the method: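 Inhibition was judged from remaining ATP, measured by Ultra-Glo luciferase bioluminescence after Clk4 (25 nM) had acted on RS peptide at 1 uM ATP for 4.5 hours, room temperature.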

[12] = target: Dual specificity protein kinase CLK4 (Homo sapiens) (UniProt Q9HAZ1); experiment: qHTS Assay for Inhibitors of CDC-like Kinase 4 (ADP-Glo Assay) (AID 1771); settings: recombinant CLK4, ADP-Glo luminescence; series mostly up to 80 µM; further: nearly all actives have a fitted effect of over 70% in size; further: potency means the concentration at half of the fitted maximal effect
Summary of the method: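 Compounds are pin-transferred onto substrate mix (100 uM RS peptide, 1 uM ATP), then 25 nM Clk4 is added. After 1 hr at room temperature, ADP-Glo reagent runs 45 min, detection reagent 30 min, then luminescence is read.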

[13] = target: Dual specificity protein kinase CLK4 (Homo sapiens) (UniProt Q9HAZ1); experiment: qHTS Assay for Inhibitors of CDC-like Kinase 4 (ADP-FP Assay) (AID 1795); settings: Transcreener ADP fluorescence polarization; series mostly up to 50 µM; further: nearly all actives have a fitted effect of over 60% in size; further: potency means the concentration at half of the fitted maximal effect
Summary of the method: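 Inhibition of ADP formation by 6.25 nM Clk4 is measured using 1 uM ATP and 100 uM RS repeat peptide over one hour. Produced ADP displaces a fluorescent tracer from antibody, lowering polarization.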

[14] = target: Ubiquitin carboxyl-terminal hydrolase 1 (Homo sapiens) (UniProt O94782); experiment: Inhibitors of USP1/UAF1: Pilot qHTS (AID 504865); settings: purified USP1/UAF1, Ub-rhodamine cleavage fluorescence; series mostly up to 54.9 µM;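 further: rhodamine fluorescence freed from ubiquitin-rhodamine substrate followed over time; top concentration of the series differs between compounds; on the % scale 0 is the no-effect control and ±100 the full control effect; nearly all actives have a fitted effect of over 35% in size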
Sequence of Ubiquitin carboxyl-terminal hydrolase 1 (Homo sapiens) (O94782 whole entry, looked up): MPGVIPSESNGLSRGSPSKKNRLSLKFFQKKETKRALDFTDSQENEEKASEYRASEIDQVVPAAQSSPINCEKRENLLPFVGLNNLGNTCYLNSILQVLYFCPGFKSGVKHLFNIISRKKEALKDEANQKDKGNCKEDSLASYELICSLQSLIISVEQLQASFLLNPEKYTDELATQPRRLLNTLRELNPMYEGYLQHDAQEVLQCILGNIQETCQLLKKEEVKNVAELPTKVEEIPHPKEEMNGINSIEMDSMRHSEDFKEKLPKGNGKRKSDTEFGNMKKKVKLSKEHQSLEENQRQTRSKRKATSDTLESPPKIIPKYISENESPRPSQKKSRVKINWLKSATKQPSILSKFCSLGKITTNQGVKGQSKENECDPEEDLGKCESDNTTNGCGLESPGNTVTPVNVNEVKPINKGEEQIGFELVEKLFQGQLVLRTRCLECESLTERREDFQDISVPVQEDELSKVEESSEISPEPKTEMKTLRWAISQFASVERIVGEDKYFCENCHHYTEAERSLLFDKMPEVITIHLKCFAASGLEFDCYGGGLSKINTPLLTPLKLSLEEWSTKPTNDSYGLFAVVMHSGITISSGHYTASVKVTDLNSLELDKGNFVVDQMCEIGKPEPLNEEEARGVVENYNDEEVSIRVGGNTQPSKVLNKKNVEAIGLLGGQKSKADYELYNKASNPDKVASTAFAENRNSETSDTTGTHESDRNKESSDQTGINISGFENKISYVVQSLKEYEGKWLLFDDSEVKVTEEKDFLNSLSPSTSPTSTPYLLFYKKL
Summary of the method: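 Kinetic fluorescence assay: 1nM USP1/UAF1, 15 min compound preincubation, then 150nM Ub-Rho; 480/540 nm.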

[15] = target: 3',5'-cyclic-AMP phosphodiesterase 4B (Homo sapiens) (UniProt Q07343); experiment: qHTS Assay for Inhibitors of PDE-IV (AID 607; active means well fitted activation curve with a large enough effect in the main read-out, with a control signal flat, not every such curve was filed as active; further: % of control where 0% means no effect); settings: HEK293 ACTOne CNG channel cells, membrane potential fluorescence; series mostly up to 22.9 µM
Sequence of 3',5'-cyclic-AMP phosphodiesterase 4B (Homo sapiens) (Q07343 whole entry, looked up): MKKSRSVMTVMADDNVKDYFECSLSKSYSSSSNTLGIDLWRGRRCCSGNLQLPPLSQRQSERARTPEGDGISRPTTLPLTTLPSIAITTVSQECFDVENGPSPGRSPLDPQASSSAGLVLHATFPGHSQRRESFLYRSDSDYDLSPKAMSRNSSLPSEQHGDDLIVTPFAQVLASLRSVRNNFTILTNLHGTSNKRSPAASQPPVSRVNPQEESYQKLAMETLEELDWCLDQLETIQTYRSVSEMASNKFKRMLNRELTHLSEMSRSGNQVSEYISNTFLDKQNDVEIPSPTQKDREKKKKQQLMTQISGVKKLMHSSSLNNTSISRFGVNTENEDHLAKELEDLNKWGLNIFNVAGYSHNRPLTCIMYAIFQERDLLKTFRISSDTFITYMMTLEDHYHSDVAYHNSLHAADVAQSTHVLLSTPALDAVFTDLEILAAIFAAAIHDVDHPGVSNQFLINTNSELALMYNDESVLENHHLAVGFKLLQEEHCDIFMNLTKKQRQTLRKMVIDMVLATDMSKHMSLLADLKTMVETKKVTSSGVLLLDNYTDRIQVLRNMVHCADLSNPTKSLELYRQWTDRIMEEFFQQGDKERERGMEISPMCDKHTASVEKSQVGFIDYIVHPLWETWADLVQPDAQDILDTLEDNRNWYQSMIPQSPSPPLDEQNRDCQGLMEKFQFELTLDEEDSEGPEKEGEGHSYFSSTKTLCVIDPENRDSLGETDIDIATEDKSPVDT
Summary of the method: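 HEK293 ACTOne cells with CNG channel (1000/well), endogenous PDE4; membrane potential dye, compounds up to 22.9 uM final. Fluorescence Ex 535/Em 590; RO 20-1724 (100 uM final) as reference.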

[16] = measured here: cell count channel max response
[17] = measured here: lipid channel max response

| SMILES | Potency [1] | activity change, negative = inhibition [2] | Potency [3] | activity change, negative = inhibition [4] | activity, negative = inhibition [5] | Potency [6] | Potency [7] | Potency [8] | Potency [9] | activity change, negative = inhibition [10] | max response [10, 16] [%] | max response [10, 17] [%] | Potency [11] | Potency [12] | Potency [13] | Potency [14] | Potency [15] |
| --- | --- | --- | --- | --- | --- | --- | --- | --- | --- | --- | --- | --- | --- | --- | --- | --- | --- |
| COc1ccccc1-c1ccc2ncnc(NCc3ccccc3)c2c1 | > 11.4 µM (inactive) | -25.6% (inactive) | 2 µM (active) | 0.253% (inactive) | -8.43% (inactive) | > 46 µM (inactive) | > 46 µM (inactive) | inactive | inactive | -15.2% (inactive) | -12.6 | -27.8 | 3.98 µM (active) | 6.31 µM (active) | 2.82 µM (active) | inactive |  |
| CN1CCN(c2ncnc3ccc(-c4cccc(NS(C)(=O)=O)c4)cc23)CC1 | > 11.4 µM (inactive) |  | 25.1 µM (active) |  | -16.1% (inactive) | > 46 µM (inactive) | > 46 µM (inactive) | inactive | inactive | -4.99% (inactive) | -11.5 | -16 | 6.31 µM (active) | 7.94 µM (active) | 10 µM (active) |  |  |
| COc1ccc(-c2nc3cnc(N4CCN(C)CC4)nc3n(C)c2=O)cc1 | > 11.4 µM (inactive) | 14.5% (inactive) | 25.1 µM (active) | 27.7% (inactive) | 26.5% (inactive) | > 9.22 µM (inactive) | > 46 µM (inactive) | inactive |  | 1.83% (inactive) | 6.37 | 3.68 | inactive | inactive | inactive |  | inactive |
| COc1cccc(-c2nc(NC3CCNCC3)c3ccccc3n2)c1 | > 11.4 µM (inactive) | 14.7% (inactive) | 12.6 µM (active) | 23.4% (inactive) | 5.39% (inactive) |  | > 46 µM (inactive) | inactive | inactive | 4.76% (inactive) | 12.9 | 4.05 | 11.2 µM (active) | 11.2 µM (active) | 12.6 µM (active) | inactive | inactive |
| CS(=O)(=O)Nc1cccc(-c2nc(NC3CC3)c3ccccc3n2)c1 |  | -17.2% (inactive) |  | 0.73% (inactive) | 4.92% (inactive) | > 46 µM (inactive) | > 46 µM (inactive) | inactive |  | 3.51% (inactive) | 19.9 | 22.8 | 7.94 µM (active) | 10 µM (active) | 12.6 µM (active) | inactive | inactive |
| CN(C)Cc1ccccc1-c1cc(NCc2ccccc2)ncn1 | > 11.4 µM (inactive) | -0.0154% (inactive) | inactive |  | 12.3% (inactive) | > 46 µM (inactive) | > 46 µM (inactive) | inactive |  | 4.72% (inactive) | 6.7 | 9.63 |  | inactive | inactive | inactive |  |
